What is called viability is a read-out of living cells in per cent, often relative to untreated cells.

The record followed here is PubChem BioAssay.

Test [1] deals with ATP-dependent translocase ABCB1 (Homo sapiens) (UniProt P08183). Kind of test: MDR1 (ABCB1) efflux transporter inhibition, cell-based (AID 377; in the data active = fluorescence slope change above about 50%). The note with it: MDR1-expressing cells, fluorescent substrate accumulation slope; stronger effect = higher value; concentration not given here.
Sequence of ATP-dependent translocase ABCB1 (Homo sapiens) (P08183 whole entry, looked up): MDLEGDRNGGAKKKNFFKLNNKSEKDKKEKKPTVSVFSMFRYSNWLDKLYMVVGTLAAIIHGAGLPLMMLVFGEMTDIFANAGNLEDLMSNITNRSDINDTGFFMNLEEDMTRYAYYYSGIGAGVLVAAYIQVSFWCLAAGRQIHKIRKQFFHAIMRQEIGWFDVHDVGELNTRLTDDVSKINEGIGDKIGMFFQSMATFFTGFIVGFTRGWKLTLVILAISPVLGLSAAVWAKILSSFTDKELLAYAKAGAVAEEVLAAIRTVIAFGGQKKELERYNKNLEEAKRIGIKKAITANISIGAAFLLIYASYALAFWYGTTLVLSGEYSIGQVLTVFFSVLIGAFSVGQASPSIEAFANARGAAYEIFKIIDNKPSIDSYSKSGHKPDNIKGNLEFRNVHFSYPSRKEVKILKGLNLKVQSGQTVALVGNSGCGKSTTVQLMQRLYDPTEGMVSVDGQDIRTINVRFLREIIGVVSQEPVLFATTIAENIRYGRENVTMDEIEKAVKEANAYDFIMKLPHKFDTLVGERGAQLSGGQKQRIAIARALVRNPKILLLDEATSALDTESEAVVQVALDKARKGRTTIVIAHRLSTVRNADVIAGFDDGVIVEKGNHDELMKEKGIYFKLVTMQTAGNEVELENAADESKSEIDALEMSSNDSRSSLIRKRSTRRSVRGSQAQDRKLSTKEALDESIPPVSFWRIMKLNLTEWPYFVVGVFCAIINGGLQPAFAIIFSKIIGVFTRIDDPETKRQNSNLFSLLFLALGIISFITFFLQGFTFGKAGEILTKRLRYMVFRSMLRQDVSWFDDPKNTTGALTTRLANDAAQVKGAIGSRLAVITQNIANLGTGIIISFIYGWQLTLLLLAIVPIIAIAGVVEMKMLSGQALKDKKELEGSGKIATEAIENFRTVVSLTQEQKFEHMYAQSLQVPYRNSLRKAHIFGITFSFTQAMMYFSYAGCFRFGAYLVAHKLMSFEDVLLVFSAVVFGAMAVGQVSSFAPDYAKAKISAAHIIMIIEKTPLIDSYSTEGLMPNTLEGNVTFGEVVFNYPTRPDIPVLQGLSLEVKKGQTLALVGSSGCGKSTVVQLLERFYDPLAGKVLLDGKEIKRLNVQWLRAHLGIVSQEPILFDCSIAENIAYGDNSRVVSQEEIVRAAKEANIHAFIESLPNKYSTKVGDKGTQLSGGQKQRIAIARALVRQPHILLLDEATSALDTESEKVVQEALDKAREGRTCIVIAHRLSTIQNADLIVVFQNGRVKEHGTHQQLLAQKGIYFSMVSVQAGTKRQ
Test [2] can be described thus: hESC survival regulators, cell-based (AID 493140; call rule not given here;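 also: cells exposed to compounds for four days before counting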). The note with it: human embryonic stem cell survival screen; stronger effect = higher value.
Test [3] can be described thus: liver-stage malaria parasite growth inhibition, primary screen, cell-based, HepG2, luciferase luminescence, HepG2 viability (AID 624349).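 Also: 100% = mean of DMSO negative control wells on the same plate.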 The note with it: P. berghei liver stage in HepG2, luciferase luminescence, concentration not given here; parasite load remaining: stronger effect = lower value; viability: measured here: HepG2 viability without parasites.

Molecules are shown by their SMILES. Records with an inconclusive call do not appear. Activity calls are given as the source filed them. Rule as the data show it, unless noted: active = parasite load remaining mostly below about 12% (no sharp cut-off); inactive = mostly above about 10%.

As for `CC(=O)Nc1c(I)c(C(=O)NC2[C@H](O)OC(CO)[C@@H](O)[C@H]2O)c(I)c(N(C)C(C)=O)c1I` (stereo partly drawn), in test [1], the fluorescence slope change is 95.2% (active). In addition, the survival in test [2] is 16.9 (inactive). For the same compound, in test [3], the parasite load remaining is 81% (inactive) and the viability is 75.5%.
For the compound `C=C(C)[C@@H]1CC[C@]2(CO)CC[C@]3(C)[C@H](CC[C@@H]4[C@@]5(C)CCC(O)C(C)(C)[C@@H]5CC[C@]43C)[C@@H]12` (stereo partly drawn), the survival in test [2] is 7.33 (inactive).
For the compound `CC[C@H]1OC(=O)[C@H](C)[C@@H](OC2CC(C)(OC)C(O)C(C)O2)[C@H](C)[C@@H](OC2OC(C)CC(N(C)C)C2O)[C@@H](C)C[C@](C)(O)[C@@H]2N[C@H](COCCOC)O[C@H]([C@H]2C)[C@]1(C)O` (stereo partly drawn), the fluorescence slope change in test [1] was 59.6% (active).
Regarding `O=C(O)c1cc2ccccc2c(Cc2cc3ccccc3c(C(=O)O)c2O)c1O` (tested in a mixture with another compound), the fluorescence slope change in test [1] is 14.8% (inactive). Moreover, the survival in test [2] was 7.75 (inactive). In addition, in test [3], the parasite load remaining was 58.5% (inactive) and the viability amounted to 76.8%.
For the compound `CC[N+]1(C)C2CCC1CC(OC(=O)[C@H]1CCC(C(=O)OC3CC4CCC(C3)[N+]4(C)CC)(c3ccccc3)c3ccccc31)C2` (stereo partly drawn), the fluorescence slope change in test [1] was 92.7% (active). The survival in test [2] is 4.5 (inactive).
On to `O=S(=O)(O)CCN1CCN(CCO)CC1`, for which the fluorescence slope change in test [1] is 26.7% (inactive).
Turning to `COc1cc([C@@H]2c3cc4c(cc3[C@@H](O[C@@H]3O[C@@H]5CO[C@@H](C)O[C@H]5[C@H](O)[C@H]3O)C3COC(=O)[C@@H]32)OCO4)cc(OC)c1O` (stereo partly drawn), in test [1], the fluorescence slope change is 20.9% (inactive). Besides, the survival in test [2] was 0.25 (inactive). Besides, in test [3], the parasite load remaining is 64.7% (inactive) and the viability worked out at 83.1%.
Take `CC(=O)S[C@@H]1CC2=CC(=O)CC[C@]2(C)[C@H]2CC[C@@]3(C)[C@@H](CC[C@]34CCC(=O)O4)[C@H]12`: the fluorescence slope change in test [1] was 162% (active).
Regarding `NCC1OC(OC2C(N)CC(N)C(O)C2O[C@@H]2O[C@H](CO)[C@H](O)C2O)C(N)C(O)C1O` (stereo partly drawn), the fluorescence slope change in test [1] was 50.5% (active). Besides, the survival in test [2] is 0.167 (inactive).
For `COC1CC(O[C@H]2[C@H](C)[C@@H](OC3OC(C)CC(N(C)C)C3O)[C@@H](C)C[C@]3(CO3)C(=O)[C@H](C)[C@@H](O)[C@@H](C)[C@@H](C)OC(=O)[C@@H]2C)OC(C)C1O` (stereo partly drawn), the fluorescence slope change in test [1] is 96.5% (active). Also, the survival in test [2] was 26.4 (inactive). For the same compound, in test [3], the parasite load remaining is 84.7% (inactive) and the viability came to 90.7%.
Taken in the same sequence, the figures for `COc1ccc(CC(N)C(=O)N[C@@H]2C(O)[C@H](n3cnc4c(N(C)C)ncnc43)O[C@@H]2CO)cc1` (stereo partly drawn) were 10.7% (inactive), 0.083 (inactive), 13.2% (inactive) and 14.9%.
`COc1cc(OC)c2c(c1Cl)O[C@]1(C2=O)C(OC)CC(=O)C[C@H]1C` (stereo partly drawn): the survival in test [2] was 13.2 (inactive). In test [3], the parasite load remaining was 83.9% (inactive) and the viability stood at 93.9%.
For `C=CC1=C(C(=O)O)N2C(=O)[C@@H](NC(=O)/C(=N/OCC(=O)O)c3csc(N)n3)[C@H]2SC1` (stereo in doubt), in test [2], the survival was 5.58 (inactive). In test [3], the parasite load remaining is 92.8% (inactive) and the viability was determined as 73.2%.
Taken in the same sequence, the figures for `O=c1[nH]c(=O)n([C@H]2CC(O)[C@@H](CO)O2)cc1I` (stereo partly drawn) were 6.25 (inactive), 130% (inactive) and 96.5%.
For the compound `NCC1OC(COC[C@@H]2C(O)[C@H](OC3C(O)C(N)CC(N)C3OC3OC(CN)C(O)C(O)C3N)O[C@@H]2CO)C(N)C(O)C1O` (stereo partly drawn), the survival in test [2] was 12.3 (inactive). In test [3], the parasite load remaining is 91.3% (inactive) and the viability is 89.7%.
Taken in the same sequence, the figures for `C=C1CC[C@@H](O)C/C1=C/C=C1\CCC[C@]2(C)[C@@H]([C@H](C)/C=C/[C@@H](C)C(C)C)CC[C@@H]12` were 8.25 (inactive), 66.4% (inactive) and 88.3%.
Regarding `Cc1cc2ncc(-c3ccccc3)nc2cc1C`, the survival in test [2] was 100 (inactive). In test [3], the parasite load remaining was 40.3% (inactive) and the viability stood at 74.4%.
Take `CN(C)CC/C=C1/c2ccccc2CSc2ccccc21`: in test [2], the survival is 3.75 (inactive). In test [3], the parasite load remaining is 68.1% (inactive) and the viability is 76.6%.
Taken in the same sequence, the figures for `CCOC(=O)[C@@H](CCc1ccccc1)NC(C)C(=O)N1CCC[C@@H]1C(=O)O` (stereo partly drawn) were 25.8 (inactive), 94.8% (inactive) and 91.7%.
Consider `O=C1Nc2ccc(Cl)cc2/C1=C/c1cc(Cl)c(O)c(Cl)c1`, for which, in test [3], the parasite load remaining is 28.5% (inactive) and the viability worked out at 82.4%.
Take `CCOC(=O)c1c(C)[nH]c(/C=C2\C(=O)Nc3ccccc32)c1C`: in test [3], the parasite load remaining is 39.2% (inactive) and the viability was found to be 69.8%.
Take `O=C(N[C@H](CO)[C@@H](O)c1ccc([N+](=O)[O-])cc1)C(Cl)Cl`: in test [2], the survival is 26.4 (inactive). In addition, in test [3], the parasite load remaining is 100% (inactive) and the viability is 91.7%.
For `Nc1nc2ncc(CNc3ccc(C(=O)N[C@H](CCC(=O)O)C(=O)O)cc3)nc2c(=O)[nH]1`, in test [2], the survival was 11.4 (inactive). Also, in test [3], the parasite load remaining was 51.4% (inactive) and the viability turned out to be 76.8%.
Taken in the same sequence, the figures for `COC1CC(O[C@@H]2[C@H](C)[C@H](OC3OC(C)CC(N(C)C)C3OC(C)=O)[C@H](C)CC3(CO3)C(=O)[C@@H](C)C(OC(C)=O)[C@H](C)[C@H](C)OC(=O)[C@@H]2C)OC(C)C1OC(C)=O` (stereo partly drawn) were 27.8 (inactive), 86.6% (inactive) and 90.9%.
Taken in the same sequence, the figures for `CC(=O)NC1[C@@H](O)OC(CO)[C@@H](O)[C@H]1O[C@H](C)C(=O)O` (stereo partly drawn) were 11.5 (inactive), 82.1% (inactive) and 76.2%.
Taken in the same sequence, the figures for `CC[C@@H]1OC(=O)[C@H](C)[C@H](O[C@H]2C[C@@](C)(OC)[C@@H](O)[C@H](C)O2)[C@@H](C)[C@@H](O[C@@H]2O[C@H](C)C[C@H](N(C)C)[C@H]2O)C(C)(O)C[C@@H](C)[C@@H]2NC(COCCOC)OC([C@H]2C)[C@]1(C)O` (stereo partly drawn) were 4.33 (inactive), 84.5% (inactive) and 77.5%.
Regarding `O=C1O[C@H](C(O)CO)[C@H](O)C1O` (stereo partly drawn), in test [2], the survival was 4.42 (inactive). For the same compound, in test [3], the parasite load remaining is 68.2% (inactive) and the viability came to 76.1%.
With `CC(=O)NC(CC(=O)O)C(=O)O` (stereo not drawn), in test [2], the survival was 11.8 (inactive). In test [3], the parasite load remaining was 89% (inactive) and the viability was determined as 77%.
Taken in the same sequence, the figures for `CN1[C@@H]2CC[C@H]1CC(OC(=O)[C@@H](CO)c1ccccc1)C2` (stereo partly drawn) were 13.1 (inactive), 111% (inactive) and 89%.
Taken in the same sequence, the figures for `CC(C)(O/N=C(/C(=O)N[C@@H]1C(=O)N2C(C(=O)[O-])=C(C[n+]3ccccc3)CS[C@H]12)c1csc(N)n1)C(=O)O` were 5.92 (inactive), 88.2% (inactive) and 82.6%.
`CC#CC(=O)Nc1cc2c(Nc3ccc(F)c(Cl)c3)ncnc2cn1`: in test [3], the parasite load remaining is 50.6% (inactive) and the viability was 159%.
On to `C[C@]12CCC(=O)C[C@H]1CC(=O)[C@@H]1[C@@H]2CC(=O)[C@]2(C)CCC[C@@H]12` (tested in a mixture with another compound), for which the survival in test [2] was 19.5 (inactive). Further, in test [3], the parasite load remaining was 107% (inactive) and the viability was 86.8%.
Take `C=C1CC[C@@H](O)C/C1=C/C=C1\CCC[C@]2(C)[C@@H]([C@H](C)CCCC(C)C)CC[C@@H]12`: the survival in test [2] is 15.8 (inactive). In test [3], the parasite load remaining is 79.3% (inactive) and the viability turned out to be 76%.
Regarding `CC[C@H]1OC(=O)[C@H](C)[C@@H](O[C@H]2C[C@@](C)(OC)[C@@H](O)[C@H](C)O2)[C@H](C)[C@@H](O[C@H]2O[C@H](C)C[C@H](N(C)C)[C@H]2O)[C@](C)(O)C[C@@H](C)C(=O)[C@H](C)[C@@H](O)[C@]1(C)O`, the survival in test [2] was 35.4 (inactive). For the same compound, in test [3], the parasite load remaining is 97.5% (inactive) and the viability came out at 81.9%.
Taken in the same sequence, the figures for `CS(=O)(=O)c1ccc(-c2nc(-c3ccc(F)cc3)c(-c3ccncc3)[nH]2)cc1` were 113 (inactive), 28.7% (inactive) and 88.5%.
Taken in the same sequence, the figures for `CC1Cc2ccccc2N1NC(=O)c1ccc(Cl)c(S(N)=O)c1` (stereo not drawn) were 17.1 (inactive), 50.9% (inactive) and 94.8%.
For the compound `C[C@H]1[C@H](C)CC[C@]2(C(=O)O)CC[C@]3(C)C(=CCC4[C@@]5(C)CC[C@H](O)C(C)(C)[C@@H]5CC[C@]43C)[C@H]12` (stereo partly drawn), in test [2], the survival was 11.2 (inactive). Also, in test [3], the parasite load remaining is 107% (inactive) and the viability came to 92.7%.
Turning to `CCOC(=O)Oc1c(OC)cc(C(=O)OC2CC3CN4CCc5c([nH]c6cc(OC)ccc56)C4CC3C(C(=O)OC)C2OC)cc1OC` (stereo not drawn), the survival in test [2] is 6.25 (inactive). Moreover, in test [3], the parasite load remaining is 55.8% (inactive) and the viability was 77.6%.
Regarding `CC[C@H]1CN2CCc3cc(OC)c(OC)cc3[C@@H]2C[C@@H]1CC1NCCc2cc(OC)c(OC)cc21` (stereo partly drawn), in test [2], the survival is 0.25 (inactive). Besides, in test [3], the parasite load remaining was 2.62% (inactive) and the viability came to 61.4%.
Consider `Nc1n[nH]c(N)c1N=Nc1ccc(O)cc1`, for which, in test [3], the parasite load remaining was 23.7% (inactive) and the viability stood at 93.1%.
With `CN1CCC23c4ccccc4NC1C21CCN(C)C3Nc2ccccc21`, the survival in test [2] was 4.92 (inactive). Further, in test [3], the parasite load remaining was 79.4% (inactive) and the viability is 76.7%.
`O=C(Nc1ccncc1)Nc1c(Cl)cc(Cl)cc1Cl`: in test [3], the parasite load remaining is 41.9% (inactive) and the viability was 65.2%.
`CN=C(NC#N)NCCSCC1N=CN=C1C` (stereo not drawn): the survival in test [2] is 16.7 (inactive). Also, in test [3], the parasite load remaining was 100% (inactive) and the viability is 88.8%.
Taken in the same sequence, the figures for `Nc1c2ccccc2nc2c(O)cccc12` were 5.5 (inactive), 80.8% (inactive) and 77.4%.
Taken in the same sequence, the figures for `C1CCN2C[C@H]3C[C@@H](CN4CCCC[C@@H]34)[C@H]2C1` were 10 (inactive), 73.9% (inactive) and 72.2%.
Taken in the same sequence, the figures for `Cc1c(C)c2c(c(C)c1O)CC[C@](C)(CCC[C@@H](C)CCC[C@@H](C)CCCC(C)C)O2` were 5.83 (inactive), 52.8% (inactive) and 78.5%.
